Data: ChEMBL document CHEMBL4513216, “Probing the Open Global Health Chemical Diversity Library for Multistage-Active Starting Points for Next-Generation Antimalarials” (ACS Infect Dis, 2020)
The whole screen tested about 65,000 compounds, of which about 2,100 (3.2%) showed an effect of 50% or more. The median lay at about -52%. What follows is part of a selection rich in strong results, with near analogues and random picks from the rest.

system: Plasmodium falciparum; assay: Screen against P. falciparum Asexual Blood Stage (ABS), at 5uM; assay type: functional, Dd2; details: tested at 5 uM

Row | SMILES | INHIBITION [%]
1 | N#Cc1cccc(CNc2ccc(F)cc2OCCO)c1 | -11
2 | Cc1cc(C)c(Cn2cncn2)cc1CN1CC[C@@H]2CC[C@H](C1)N2 | 13.3
3 | COc1cc2c(cc1CN1CCCCC1CN1CCOCC1)CCC2 (centres undefined) | 65.9
4 | Cc1ccc(CN2CC[C@H]3[C@H](CC(Cn4cccn4)N3C)C2)s1 (some centres undefined) | 62.7
5 | CC(C)Cn1cncc1CNC(=O)c1cccc(CC2CCNCC2)c1 | -83.2
6 | CCOc1ccc(C(=O)Nc2c(C)nc3ccc(Cl)cn3c2=O)cc1 | -87.3
7 | Cc1ccc(CN(Cc2ccncc2)C2CCN(C)CC2)s1 | 34.9
8 | COc1cc2c(cc1CN1CCc3sccc3C1C)OCO2 (centres undefined) | 69.3
9 | Cc1n[nH]cc1CNCc1ccnc(OCC(F)(F)F)c1 | -64.7
10 | Cc1cc(C[C@@H]2COC[C@H]2NCc2ccc(Cl)c(Cl)c2)on1 | -65.7
11 | Cc1nc(C2(O)CCCNCC2)sc1CCOc1ccc(F)cc1 (centres undefined) | 34.5
12 | c1cncc(CN2CC[C@@H]3[C@@H]2CCN3Cc2ccc3c(c2)OCO3)c1 | 59.5
13 | CN(C)c1ncccc1CNS(=O)(=O)c1ccc(C(N)=O)cc1 | -34.2
14 | CC(C)C(C(=O)N1CCCN(c2nccs2)CC1)n1cncn1 (centres undefined) | -114
15 | CCN(C(=O)CN1CCCC1Cc1ccccc1)c1ccccc1 (centres undefined) | 61.3
16 | c1cc(-c2nc(C3CCN(Cc4ccsc4)CC3)no2)ccn1 | -4.11
17 | CCOc1c(CNCCCn2ccnc2)cc(Cl)cc1OC | 66.5
18 | CC(=O)N1CCc2nc(-c3ccc(F)cc3)nc(NC(C)C)c2CC1 | 6.79
19 | Cc1noc(C)c1CN1CCN(CCN(C)C)c2ncccc2C1 | 23.7
20 | COCCNC(=O)c1ccc2ccc(N(C)CC3CC3)n2c1 | 60.1
21 | Cc1cccc(C2(CNC(=O)CO)CCCC2)c1 | -108
22 | Cc1cccc(-c2nc(N)nc3c2CN(C(=O)c2cc(C)n[nH]2)C3C)c1 (centres undefined) | 32.2
23 | C=C1C(C)(C)[C@@H]2CC[C@]1(C(=O)N1CCC(n3cc(CO)nn3)CC1)C2 | -90.8
24 | COc1ccc2c(ccn2CC(=O)NC[C@@H]2CCCN3CCCC[C@H]23)c1 | -57.3
25 | COc1ccc(S(=O)(=O)N2CCC[C@@H]3CN(C(=O)C4CC4)C[C@@H]32)cc1 | -95.9
26 | Cc1ccsc1CN1C[C@@H]2COC[C@]2(CNC(=O)c2ccco2)C1 | 21.9
27 | Cc1ncc(CN2CCC(CNS(=O)(=O)C3CC3)C2)cn1 (centres undefined) | -131

Row | SMILES | INHIBITION [%]
28 | CC(C)Oc1ccc(CNC(=O)CC(F)(F)F)cc1F | -29.4
29 | COc1ccc(F)c(CN2CCCC3(CCN(C(=O)CSC)C3)C2)c1 (centres undefined) | -63.5
30 | COc1ccccc1C1(CNc2nnc(C)c(C)c2C#N)CCOCC1 | 3.69
31 | Cc1ccc(CN2CC[C@H]3CO[C@H](CN(C)Cc4ccco4)[C@H]3C2)s1 | 58.7
32 | Cn1cc(-c2nc(CN3CCN(CCO)CC3)cs2)cn1 | -59.9
33 | CCc1cnc(C)nc1NCCN1CCC(O)CC1 | -27.7
34 | O=C1N(Cc2cccc(F)c2)CCC12CCN(c1ccccn1)CC2 | 50.6
35 | CN(C)Cc1nnc(C2CCCN(c3nccc4ccccc34)C2)n1C (centres undefined) | -10.1
36 | COc1cc(N2CCC3(CCN(Cc4csc(C)n4)C3=O)C2)ncn1 (centres undefined) | -8.45
37 | COCCN1CCCCC12CC(=O)N(c1cccc(C#N)c1)C2 (centres undefined) | -132
38 | COc1ccc(CNCCc2ccn(-c3ccccc3)n2)cc1O | 67.1
39 | COCC(=O)N(C)Cc1ccc(F)c(F)c1 | -52.4
40 | CCCc1ncc(C(=O)N2CCOc3ncccc32)s1 | -13.4
41 | Cc1cc(C(=O)NCc2ccc(N3CCN(C)CC3)nc2)c(C)s1 | -56.2
42 | Cc1cc(C(=O)N2CCCC(N3CCNC3=O)C2)nn1C(C)(C)C (centres undefined) | -37.9
43 | O=C(c1cscn1)N1CCC2(CCCN(CCOc3ccccc3)C2)C1 (centres undefined) | 53.5
44 | Cc1nn(C)c(N2CCOCC2)c1CNCc1ccc(CO)c(F)c1 | -77.5
45 | NC(=O)NC(=O)CCN1CCCC1c1cccc2c1OCCO2 (centres undefined) | 24.8
46 | Cc1sc2ncnc(N3CCC(N(C)Cc4cnn(C)c4)CC3)c2c1C | 23.5
47 | Cc1noc(-c2ccnc(Oc3ccc(CN4CCCC4)cc3F)c2)n1 | -38.8
48 | Cc1cnn(CC2CCCN2C(=O)Cc2cccs2)c1 (centres undefined) | -35.5
49 | COc1cccc(N2CCN(CCC(=O)NC3CCCCC3)CC2)c1 | -28.7
50 | O=C(c1cscn1)N1CCCC2(CCN2Cc2cccc(F)c2)C1 (centres undefined) | 26.8
51 | CN(C)c1ncc(I)c(C2CCCCN2C)n1 (centres undefined) | 57.8
52 | Clc1cccc(CNc2cnn(CCN3CCCCC3)c2)c1 | 53.3
53 | O=C(Nc1nccs1)NC1CCN(Cc2ccccn2)CC1 | 63.7
54 | CN1CCC(N(CCc2ccccc2)C(=O)c2ccc(C#N)cc2)CC1 | 28.4
